# Assay outcomes as filed in PubChem BioAssay.
# SNCA expr inh – SNCA gene expression inhibition; Potency, µM (highest dose often 57.2 µM), without a hit: top-dose activity change, negative = inhibition, hits mostly inhibitors; HEK-293 SNCA-luciferase knock-in, luminescence, 24 h; AID 1671194; hit rate 0.17% among 140,000;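 also: potency is read from the fitted curve at half-maximal effect; plate controls were DMSO cells for no effect and cell-free wells for full effect; nearly all actives have a fitted effect of over 45% in size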
# IP6K1 inhibitor – inhibitors of human IP6K1. IP6K1 kinase, ADP-Glo luminescence, 2 h; hits give low values. AID 1645851. activity change, % (series mostly up to about 58 µM). Q92551. hit rate 0.81% among 140,000; in the data active = activity change below about -25%
# Target sequence (Q92551 whole entry, looked up): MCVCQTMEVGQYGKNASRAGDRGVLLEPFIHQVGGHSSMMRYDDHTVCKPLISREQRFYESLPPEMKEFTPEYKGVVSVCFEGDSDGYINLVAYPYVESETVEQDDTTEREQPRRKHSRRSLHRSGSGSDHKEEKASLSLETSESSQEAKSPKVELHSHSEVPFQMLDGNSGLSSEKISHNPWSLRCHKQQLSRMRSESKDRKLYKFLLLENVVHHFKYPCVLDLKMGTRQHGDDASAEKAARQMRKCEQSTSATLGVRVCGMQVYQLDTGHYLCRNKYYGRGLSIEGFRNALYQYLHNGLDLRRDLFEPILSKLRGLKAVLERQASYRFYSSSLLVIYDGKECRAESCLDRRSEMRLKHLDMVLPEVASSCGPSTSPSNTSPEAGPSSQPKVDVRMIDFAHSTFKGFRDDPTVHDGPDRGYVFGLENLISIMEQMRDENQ
#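 ADP-Glo luminescence measures ADP made by human IP6K1 during a 2 h RT reaction with ATP/IP6 (mix at 1.3 mM/130 uM); top library doses 57.5 and 19.1 uM final.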
# GPT2 inh – GPT2 alanine aminotransferase inhibition; Q8TD30; Recombinant GPT2, coupled pyruvate oxidase/HRP Amplex Red fluorescence; Potency, µM (highest dose often 57.7 µM), for the others: at the highest dose activity change, negative = inhibition, most hits filed as inhibitors; hit rate 0.25% among 100,000; AID 1671188; also: potency is read from the fitted curve at half-maximal effect; nearly all actives have a fitted effect of over 60% in size
#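 Fluorescence read-out: pyruvate from GPT2 turnover coupled to pyruvate oxidase, HRP and Amplex Red (0.2mM ThPP, 0.2U/mL PO and HRP, 50uM Amplex final). Substrates 250uM a-KG, 2mM L-alanine; enzyme 10ng/uL; 30 min RT.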
# HEK293 viab – reduces viability of HEK-293 SNCA reporter cells; Potency, µM (series often up to 57.1 µM), inactives show at the top dose activity change, negative = cytotoxicity, most hits filed as cytotoxic; hit rate 0.12% among 150,000; HEK-293-SNCA-luc viability, GF-AFC fluorescence, 24 h; AID 1671193;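 also: potency is read from the fitted curve at half-maximal effect; 0% = DMSO-treated cells and -100% = medium-only wells without cells; nearly all actives have a fitted effect of over 30% in size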
#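 Cytotoxicity counterscreen: after 24 h compound treatment of genome-edited SNCA-luciferase HEK-293 cells, live-cell protease substrate GF-AFC read by fluorescence after 30 min; activity scaled between DMSO (0%) and medium-only (-100%), curves Hill-fitted.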
# IP6K1 inh cnf – human IP6K1 inhibition, confirmatory | hit rate 13% among 1,200 | recombinant IP6K1 kinase, ADP-Glo luminescence, 2 h | shares compounds with IP6K1 inhibitor | Potency, µM (doses to about 49 µM), for inactives: top-dose activity change, negative = inhibition, most hits filed as inhibitors; also: potency is read from the fitted curve at half-maximal effect; nearly all actives have a fitted effect of over 65% in size
# Starred values were filed as active, the others as inactive; i = inactive; ? = inconclusive; / = not tested or not shown; ! = repeats disagree; [ ] = remark or other dose. Rows were chosen to be rich in hits. Some 1.1% of all compounds tested hit in one or more screens of this group. Unless noted, calls follow the shape of the dose curve; as a rule, active = well fitted curve in the direction sought with a large enough effect; inconclusive = small, poorly fitted or top-dose-only effect, or another doubt; inactive = no such curve, though single readings can be large; an effect the other way counts as inactive or inconclusive. Unless noted, % is scaled to controls: 0 for no effect and ±100 for the full control effect.
SMILES,SNCA expr inh,IP6K1 inhibitor,GPT2 inh,HEK293 viab,others
CC1OC2OC3C(OCC(O)C3O)OC(=O)C34CCC(C)(C)CC3C3=CCC5C6(C)CC(O)C(OC7OC(CO)C(O)C(O)C7OC7OCC(OC(=O)CC(C)(O)CC(=O)OC1C(OC1OCC(O)C(O)C1O)C2O)C(O)C7O)C(C)(CO)C6CCC5(C)C3(C)CC4O (stereo unspecified),/,10,-6%[27.3 µM],5.2µM*,
COCCc1noc([C@@H]2CN(Cc3ccc4[nH]ccc4c3)C[C@H]2CO)n1,-5%,-8,i,2%,
CC1=C(CO)C(=O)O[C@@H]([C@@H](C)[C@H]2CC[C@H]3[C@@H]4C[C@H]5O[C@]56[C@@H](O)C=CC(=O)[C@]6(C)[C@H]4CC[C@]23C)C1,/,-8,2%[27.3 µM],10µM*,
O=C(CN1C(=O)NC(c2ccc(Cl)cc2)C2=C1COC2=O)Nc1ccc(Br)cc1F (stereo unspecified),?,7,i,-20%,
NC(=O)Cc1c[nH]c2ncc(-c3cccc(OC(F)(F)F)c3)cc12,-25%[87.6 µM],-27*,?,-16%[87.6 µM],IP6K1 inh cnf=?
O=C1OC2(c3ccccc31)c1cc(Br)c(O)c(Br)c1Oc1c2cc(Br)c(O)c1Br,-43%[25.6 µM],-69*,1%,-12%[23.9 µM],IP6K1 inh cnf=3.3µM*
O=C(c1ccc(F)c(F)c1Nc1ccc(I)cc1F)N1CC(O)([C@H]2CCCCN2)C1,8%,/,2%,-3%,IP6K1 inh cnf=-3%
Cc1ccc(-c2ccc(=O)n(CCC(=O)NCCc3ccccc3)n2)cc1,22%,-27*,/,0%,IP6K1 inh cnf=-12%
O=C(Nc1ccccc1Cl)c1cc(S(=O)(=O)N2CCC3(CC2)OCCO3)ccc1F,-3%,-35*,/,5%,IP6K1 inh cnf=?
CC(C)CNC(=O)C1CCN(C(=O)N2CC3CC(C2)[C@H]2CCCC(=O)N2C3)CC1 (stereo partly specified),-15%,0,i,-1%,
NC(=O)CCn1cc(CN(CCO)Cc2ccccc2F)c2ccccc21,3%,4,-3%,20%,
COc1ccc(OC)c(NC(=O)Cn2nc3c(cc2=O)CCCCC3)c1,15%,7,?,1%,
COC(=O)c1nnn(-c2cccc(C)c2)c1C(=O)OC,17%,-6,/,13%,
CCCCOc1ccccc1C1CC(=O)Nc2cc(C)c(C)cc21 (stereo unspecified),?,-28*,/,?,IP6K1 inh cnf=-10%
CC1(COCC2CC2)COc2ccc(C(=O)Nc3ccc4[nH]ccc4c3)cc2N1 (stereo unspecified),7.1µM*,-13,-8%[88.5 µM],?,
CN(C)c1ccc(-c2cc(-c3ccc(=O)[nH]c3)c3cncn3c2)cc1,26%[87.6 µM],0,i,-19%[87.6 µM],IP6K1 inh cnf=-14%
Cc1noc(C)c1S(=O)(=O)N1CC(n2cc(C(=O)NCc3ccncc3)nn2)C1,-23%,0,i,6%,
CC(C)N(Cc1ccccc1)C(=O)c1cc2ccc3cccnc3c2[nH]1,48%,8,/,-30%,
COc1ccccc1C(=O)Nc1ccc(S(=O)(=O)Nc2nc(C)cc(C)n2)cc1,33%,-29*,/,-18%,IP6K1 inh cnf=?
O=S(=O)(NC1CCN(c2ccc3nnc(-c4ccccc4)n3n2)CC1)c1cccs1,/,-27*,/,/,IP6K1 inh cnf=?
CCC(=O)N1CCc2c(sc3ncnc(Nc4ccccc4)c23)C1,4%,-10,i,-7%,
O=C(NCc1ccc(F)cc1)C1c2ccccc2C(=O)N(Cc2ccccc2)C12CCCC2 (stereo unspecified),-38%,20,0%,-21%,
COCCCNC(=O)N1CCC(N2C(=O)C3(CCCC3)C2c2ccccc2)CC1 (stereo unspecified),13%,-1,i,5%,
OC(c1cccc(C(F)(F)F)c1)c1nc(Nc2ccc(F)cc2)n[nH]1 (stereo unspecified),-33%[87.6 µM],2,3%[88.5 µM],0%[87.6 µM],
CN(Cc1ccccc1)C(=O)[C@@H]1Cc2nc[nH]c2CN1C(=O)CCC(=O)O,-10%[87.6 µM],-5,-1%[88.5 µM],3%[87.6 µM],
SMILES,SNCA expr inh,IP6K1 inhibitor,GPT2 inh,HEK293 viab,others
Cc1c(C)n(C)c2ccc(C(=O)N3CCN(c4ccccc4)CC3)cc12,11%,-27*,/,9%,IP6K1 inh cnf=-17%
Cc1cc2cc(C(=O)N(C)Cc3ccc4nsnc4c3)ccc2o1,15%,-32*,-39%[11.5 µM],-14%,IP6K1 inh cnf=?
CCCc1nnc(C[C@@H]2C[C@@H](C(C)C)[C@H](CNc3cccnc3)C=C2C)o1,5%[87.6 µM],-25*,10µM*,2%[87.6 µM],IP6K1 inh cnf=-5%
O=c1cc(-c2ccccc2)oc2ccccc12,206%,-30*,?,22%,IP6K1 inh cnf=?
COC(=O)c1c(SCC(=O)Nc2ccccc2C(F)(F)F)[nH]c2ccc(Cl)cc2c1=O,-4%,-1,/,10%,
COc1ccc(-c2ccc3c(c2)C(=O)N2CC[C@H](n4nnc(C(N)=O)c4C(N)=O)C[C@H]2C(=O)N3)c(OC)c1,20%,-44*,?,-1%,IP6K1 inh cnf=?
O=C1NC(=O)/C(=C/c2ccc3nccnc3c2)S1,33%,/,i,2%,
COc1ccc(CN(C)Cc2ccoc2)cc1OCC(O)CN1CCCCC1 (stereo unspecified),-8%,-38*,i[11.5 µM],-27%,IP6K1 inh cnf=-11%
CN1CCN(c2cc(=O)c3ccnc(N4CCOCC4)c3o2)CC1,10%[87.6 µM],-16,2%[88.5 µM],5%[87.6 µM],
COC(=O)N1CCC(C(=O)N2CCC(N3Cc4ccccc4C3=O)CC2)CC1,-7%,-2,4%,2%,
CS(=O)(=O)c1ncc(Cl)c(C(=O)N(Cc2ccc(Cl)cc2)Cc2ccco2)n1,?,-13,/,2.5µM*,
CCc1ccc(S(=O)(=O)c2cnc(SCC(=O)Nc3ccc(OC)cc3OC)[nH]c2=O)cc1,7%,-28*,/,24%,IP6K1 inh cnf=?
CN1CCN(c2cc(=O)c3ccnc(N4CCN(c5ccccn5)CC4)c3o2)CC1,-12%[87.6 µM],-26*,i,-2%[87.6 µM],IP6K1 inh cnf=-27%
Cc1cccc(S(=O)(=O)N(C)CC2CCOC2)c1 (stereo unspecified),-8%,16,i,1%,
CC(C)c1ccc(-c2cc(=O)c3ccccc3o2)cc1,/,-78*,i,-9%,IP6K1 inh cnf=3.3µM*
Cc1ccc(C2Cn3nnc(C(=O)N4CCC(C(=O)NC5CCC(C)CC5)CC4)c3CO2)cc1 (stereo unspecified),5%,-30*,i,0%,IP6K1 inh cnf=-10%
